Target: T1, MoHTR1 (Magnaporthe oryzae, UniProt Q2KEJ2 20-198)
T1 sequence: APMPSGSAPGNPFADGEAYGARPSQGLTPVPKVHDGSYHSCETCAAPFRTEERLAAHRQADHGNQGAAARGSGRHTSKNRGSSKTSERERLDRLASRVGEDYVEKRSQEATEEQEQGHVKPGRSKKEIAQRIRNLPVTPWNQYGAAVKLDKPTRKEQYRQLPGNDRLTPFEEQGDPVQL
Assay: array; high values mean tight binding
Conditions: protein: recombinant; tags: DsRed; 6xHis (pET-32a vector); dsDNA, one strand shown

Row | Sequence | binding signal [a.u.]
1 | AACTCCTC | 22100
2 | CTCTAATC | 21800
3 | CTTCAATC | 21100
4 | CCTCAATC | 19700
5 | CTCCAACC | 14800
6 | CAATCCTC | 20100
7 | CAATCTCC | 20800
8 | CCTCCTCC | 21700
9 | AACTCTCC | 21600
10 | CTCAACTC | 24700
11 | CCGCCACC | 13400
12 | CCAACTCC | 20800
13 | CCACCTCC | 24000
14 | TCAATCTC | 23900
15 | CAATCTTC | 27900
16 | CCTCCACC | 23900
17 | TCTCAATC | 24100
18 | CCATACAC | 14100
19 | TCCAATCC | 22900
20 | CTCATACC | 25600
21 | CTAACTCC | 22500
22 | CATACTCC | 19100

Target: T2, MoHTR2 (Magnaporthe oryzae, UniProt G5EHQ6 19-110)
T2 sequence: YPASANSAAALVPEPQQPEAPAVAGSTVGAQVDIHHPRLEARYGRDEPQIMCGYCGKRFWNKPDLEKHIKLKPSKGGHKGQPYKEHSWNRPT
Assay: array; high values mean tight binding
Conditions: protein: recombinant; tags: DsRed; 6xHis (pET-32a vector); dsDNA, one strand shown

Row | Sequence | binding signal [a.u.]
23 | CATACCTC | 8490
24 | CCTCCTCC | 10800
25 | CCACCTCC | 11800
26 | CCTCCGCC | 9500
27 | CCTCCACC | 11600
28 | CCGCCTCC | 8800

From PMC7672089, “Two nuclear effectors of the rice blast fungus modulate host immunity via transcriptional reprogramming”
